Measured values: PubChem BioAssay AID1159580 (chemical genetic matrix, 2015)
About 2,000 (36%) of roughly 5,500 compounds were called active. Another 18% or so got no clear call; they are omitted. Cut-off read from the data, not from the text of the source: active = normalized growth mostly below about 0.91 (no sharp cut-off); inconclusive = no clear call, values can overlap the other calls; inactive = mostly above about 0.92. The list shows a part of the results.

Experiment: chemical genetic growth profiling, strain panel (AID 1159580);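 note: tested at 20 µM; growth read once vehicle control cultures reached saturation at 30 °C; 1 = growth at the plate median or of vehicle wells; lower values mean less growth of the strain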
Details: S. cerevisiae deletion strains, growth OD

Measured: normalized growth

COc1cc(OC)cc(/C(N)=N\O)c1
inactive: locus YAR019C, strain CDC15, hits give low values 0.981 | locus YBL105C, strain PKC1, hits give low values 0.99 | locus YBR135W, strain CKS1, hits give low values 0.986 | locus YBR136W, strain MEC1, hits give low values 0.975 | locus YBR160W, strain CDC28, hits give low values 0.993 | locus YDL017W, strain CDC7, hits give low values 0.989 | locus YDL028C, strain MPS1, hits give low values 0.982 | locus YDL101C, strain DUN1, hits give low values 0.992 | locus YDL108W, strain KIN28, hits give low values 0.982 | locus YDL132W, strain cdc53, hits give low values 0.997 | locus YDL214C, strain PRR2, hits give low values 0.956 | locus YDR052C, strain DBF4, hits give low values 0.991 | locus YDR054C, strain cdc34, hits give low values 0.992 | locus YDR226W, strain ADK1, hits give low values 0.994 | locus YDR477W, strain SNF1, hits give low values 0.958 | locus YER123W, strain YCK3, hits give low values 0.927 | locus YER133W, strain GLC7, hits give low values 0.971 | locus YFL009W, strain cdc4, hits give low values 0.991 | locus YFL029C, strain CAK1, hits give low values 0.975 | locus YFR003C, strain YPI1, hits give low values 0.99 | locus YFR019W, strain FAB1, hits give low values 0.961 | locus YFR028C, strain CDC14, hits give low values 0.994 | locus YGR040W, strain KSS1, hits give low values 0.959 | locus YGR052W, strain FMP48, hits give low values 1.02 | locus YGR092W, strain DBF2, hits give low values 0.943 | locus YHR030C, strain SLT2, hits give low values 0.874 | locus YHR079C, strain IRE1, hits give low values 0.909 | locus YHR082C, strain KSP1, hits give low values 0.994 | locus YHR205W, strain SCH9, hits give low values 0.891 | locus YIL147C, strain SLN1, hits give low values 0.963 | locus YJL095W, strain BCK1, hits give low values 0.875 | locus YJL128C, strain PBS2, hits give low values 0.967 | locus YJL157C, strain FAR1, hits give low values 0.983 | locus YJR016C, strain ILV3, hits give low values 0.997 | locus YJR066W, strain TOR1 (second series), hits give low values 0.929 | locus YJR066W, strain TOR1, hits give low values 0.966 | locus YKL048C, strain ELM1, hits give low values 0.962 | locus YKL067W, strain YNK1, hits give low values 0.961 | locus YKL101W, strain HSL1, hits give low values 0.925 | locus YKL193C, strain SDS22, hits give low values 0.992 | locus YKL203C, strain TOR2, hits give low values 1.01 | locus YLR133W, strain CKI1, hits give low values 0.958 | locus YLR403W, strain SFP1, hits give low values 0.937 | locus YML070W, strain DAK1, hits give low values 0.943 | locus YMR001C, strain CDC5, hits give low values 0.991 | locus YMR205C, strain PFK2 (second series), hits give low values 0.963 | locus YMR277W, strain FCP1, hits give low values 0.997 | locus YNL006W, strain LST8, hits give low values 0.993 | locus YNL020C, strain ARK1, hits give low values 0.959 | locus YNL161W, strain CBK1, hits give low values 0.988 | locus YNL183C, strain NPR1, hits give low values 0.95 | locus YNL207W, strain RIO2, hits give low values 0.988 | locus YNL222W, strain SSU72, hits give low values 0.991 | locus YNL307C, strain MCK1 (second series), hits give low values 0.951 | locus YOL078W, strain AVO1, hits give low values 0.991 | locus YOL136C, strain PFK27, hits give low values 0.955 | locus YOR061W, strain CKA2, hits give low values 0.925 | locus YOR119C, strain RIO1, hits give low values 0.983 | locus YOR231W, strain MKK1, hits give low values 0.904 | locus YOR329C, strain SCD5, hits give low values 0.987 | locus YPL031C, strain PHO85, hits give low values 0.958 | locus YPL153C, strain RAD53, hits give low values 0.943 | locus YPL204W, strain HRR25, hits give low values 0.973 | locus YPL209C, strain IPL1, hits give low values 0.988 | locus YPL256C, strain CLN2, hits give low values 0.891 | locus YPR025C, strain CCL1, hits give low values 0.986 | locus YPR106W, strain ISR1, hits give low values 0.988 | locus YPR111W, strain DBF20, hits give low values 0.986 | strain NNK1, hits give low values 0.992 | strain TSCII, hits give low values 0.996
active: locus YLR113W, strain HOG1, hits give low values 0.847
